Reference: PubChem BioAssay (EPA / NIEHS)
Records with an inconclusive call do not appear. More than one record can exist for a structure, and the calls need not agree. The source made the active and inactive calls. Rule for the calls: active = hit-call score of the fitted dose curve at least 0.9, where 1 is the maximum; inconclusive = response in the unintended direction; inactive = score below 0.9.

Legend:
[1] = target: human Janus Kinase 2 (Jak2), JAK2 (gene 3717) (UniProt O60674); test: NVS_ENZ_hJak2: NovaScreen (NVS) Enzymatic Assay for human Janus Kinase 2 (Jak2) (AID 2283169)
human Janus Kinase 2 (Jak2), JAK2 (gene 3717), sequence (O60674 whole entry, looked up): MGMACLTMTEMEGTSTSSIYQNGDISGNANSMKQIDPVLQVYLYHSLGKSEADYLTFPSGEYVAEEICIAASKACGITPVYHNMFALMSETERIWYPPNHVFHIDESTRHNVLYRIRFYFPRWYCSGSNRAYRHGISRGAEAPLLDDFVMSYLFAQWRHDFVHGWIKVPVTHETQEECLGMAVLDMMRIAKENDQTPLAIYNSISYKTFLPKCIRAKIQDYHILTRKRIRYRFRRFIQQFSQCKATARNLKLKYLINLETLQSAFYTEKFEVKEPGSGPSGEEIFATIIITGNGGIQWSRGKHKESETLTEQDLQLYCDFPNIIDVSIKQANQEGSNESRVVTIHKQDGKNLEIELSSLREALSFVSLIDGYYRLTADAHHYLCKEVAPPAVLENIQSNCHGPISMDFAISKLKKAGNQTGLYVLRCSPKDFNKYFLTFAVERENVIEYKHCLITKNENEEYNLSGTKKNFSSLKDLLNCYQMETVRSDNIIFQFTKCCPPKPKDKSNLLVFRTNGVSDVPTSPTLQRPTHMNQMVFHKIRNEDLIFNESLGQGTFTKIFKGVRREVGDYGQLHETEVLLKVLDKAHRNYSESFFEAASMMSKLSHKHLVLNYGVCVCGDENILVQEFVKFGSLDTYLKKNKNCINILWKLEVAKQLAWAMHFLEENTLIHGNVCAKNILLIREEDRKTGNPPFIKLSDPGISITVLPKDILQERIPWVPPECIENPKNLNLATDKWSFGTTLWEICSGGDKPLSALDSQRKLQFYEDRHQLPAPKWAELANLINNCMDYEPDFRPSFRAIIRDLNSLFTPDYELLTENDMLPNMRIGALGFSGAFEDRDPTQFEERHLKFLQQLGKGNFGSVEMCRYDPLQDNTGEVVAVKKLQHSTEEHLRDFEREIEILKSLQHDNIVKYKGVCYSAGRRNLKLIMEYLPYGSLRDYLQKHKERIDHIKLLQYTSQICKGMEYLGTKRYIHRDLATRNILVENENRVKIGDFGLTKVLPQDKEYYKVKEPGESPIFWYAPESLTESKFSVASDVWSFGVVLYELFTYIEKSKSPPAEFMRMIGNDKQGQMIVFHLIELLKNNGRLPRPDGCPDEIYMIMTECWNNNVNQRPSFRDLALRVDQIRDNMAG
Outline: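 Cell-free recombinant human JAK2 enzyme activity assay, fluorescence/electrophoretic mobility shift read 1 h after dosing. Screened in duplicate at 25 uM, then concentration-response up to 50 uM; activity as signal loss relative to DMSO.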

[2] = target: human Mitogen-Activated Protein Kinase 1 (MAPK 1), MAPK1 (gene 5594) (UniProt P28482); test: NVS_ENZ_hMAPK1: NovaScreen (NVS) Enzymatic Assay for human Mitogen-Activated Protein Kinase 1 (MAPK 1) (AID 2283175)
Outline: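 Cell-free recombinant human MAPK1 enzymatic assay, fluorescence/electrophoretic mobility shift read at 1 h; loss of signal vs DMSO. Primary screen in duplicate at 25 uM; actives (e.g. ≥30% inhibition) run as concentration-response up to 50 uM.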

[3] = target: Mitogen-activated protein kinase 3 (Homo sapiens) (UniProt P27361); test: NVS_ENZ_hMAPK3: NovaScreen (NVS) Enzymatic Assay for human Mitogen-Activated Protein Kinase 3 (MAPK 3) (AID 2283177)
Mitogen-activated protein kinase 3 (Homo sapiens), sequence (P27361 whole entry, looked up): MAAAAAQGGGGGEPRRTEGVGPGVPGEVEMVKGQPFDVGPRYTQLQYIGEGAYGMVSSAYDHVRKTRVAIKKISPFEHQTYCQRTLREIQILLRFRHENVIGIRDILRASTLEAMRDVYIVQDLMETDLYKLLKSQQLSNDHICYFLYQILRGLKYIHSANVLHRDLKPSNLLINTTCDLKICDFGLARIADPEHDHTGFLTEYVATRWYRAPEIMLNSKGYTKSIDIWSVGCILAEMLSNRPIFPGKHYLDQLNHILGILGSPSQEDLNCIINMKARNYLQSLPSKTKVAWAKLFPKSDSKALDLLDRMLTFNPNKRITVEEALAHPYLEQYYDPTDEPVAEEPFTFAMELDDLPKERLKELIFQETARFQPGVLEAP
Outline: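 Cell-free enzymatic assay with recombinant protein and specific substrate; fluorescence and electrophoretic mobility shift read-out 1 h after dosing. Primary screen duplicate at 25 uM; actives then run in concentration-response up to 50 uM, loss of signal versus DMSO.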

[4] = target: human Matrix Metalloproteinase-7 (MMP7), MMP7 (gene 4316) (UniProt P09237); test: NVS_ENZ_hMMP7: NovaScreen (NVS) Enzymatic Assay for human Matrix Metalloproteinase-7 (MMP7) (AID 2283183)
human Matrix Metalloproteinase-7 (MMP7), MMP7 (gene 4316), sequence (P09237 whole entry, looked up): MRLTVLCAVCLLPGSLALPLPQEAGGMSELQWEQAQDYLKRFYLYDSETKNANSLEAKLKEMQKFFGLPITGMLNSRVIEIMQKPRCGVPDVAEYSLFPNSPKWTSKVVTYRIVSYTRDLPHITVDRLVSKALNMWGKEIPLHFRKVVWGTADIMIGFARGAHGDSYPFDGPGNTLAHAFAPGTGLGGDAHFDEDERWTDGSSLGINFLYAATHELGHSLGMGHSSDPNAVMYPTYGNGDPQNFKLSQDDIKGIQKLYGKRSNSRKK
Outline: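 Cell-free fluorescence enzymatic assay read 1 h after compound addition, activity loss analyzed against DMSO. Primary duplicate testing at 25 uM; compounds meeting threshold rerun in singleton concentration-response up to 50 uM.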

[5] = target: human Matrix Metalloproteinase-2 (MMP2), MMP2 (gene 4313) (UniProt P08253); test: NVS_ENZ_hMMP2: NovaScreen (NVS) Enzymatic Assay for human Matrix Metalloproteinase-2 (MMP2) (AID 2283184)
human Matrix Metalloproteinase-2 (MMP2), MMP2 (gene 4313), sequence (P08253 whole entry, looked up): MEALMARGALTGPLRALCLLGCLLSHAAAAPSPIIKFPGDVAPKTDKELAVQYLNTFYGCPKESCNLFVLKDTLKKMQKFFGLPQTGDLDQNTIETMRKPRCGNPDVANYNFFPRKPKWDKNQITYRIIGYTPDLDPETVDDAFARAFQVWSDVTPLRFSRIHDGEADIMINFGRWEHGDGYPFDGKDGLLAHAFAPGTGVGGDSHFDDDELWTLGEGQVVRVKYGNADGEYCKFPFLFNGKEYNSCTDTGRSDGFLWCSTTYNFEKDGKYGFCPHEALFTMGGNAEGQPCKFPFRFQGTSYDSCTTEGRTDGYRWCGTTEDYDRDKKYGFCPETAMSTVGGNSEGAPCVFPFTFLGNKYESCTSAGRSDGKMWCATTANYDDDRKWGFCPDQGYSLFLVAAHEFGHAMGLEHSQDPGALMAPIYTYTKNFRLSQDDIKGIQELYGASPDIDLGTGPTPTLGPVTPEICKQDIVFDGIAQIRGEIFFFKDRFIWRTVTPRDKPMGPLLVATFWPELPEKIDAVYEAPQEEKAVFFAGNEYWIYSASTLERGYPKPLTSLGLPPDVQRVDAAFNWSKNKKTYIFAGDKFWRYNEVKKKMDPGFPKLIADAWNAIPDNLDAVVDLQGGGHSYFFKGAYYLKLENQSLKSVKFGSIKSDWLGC
Outline: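 Cell-free recombinant MMP2 activity with a fluorescent substrate, read 1 h after dosing. Primary screen in duplicate at 25 uM; actives then run in concentration series; loss of signal fitted versus DMSO.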

[6] = target: human p21 Activated Kinase 4 (PAK4), PAK4 (gene 10298) (UniProt O96013); test: NVS_ENZ_hPAK4: NovaScreen (NVS) Enzymatic Assay for human p21 Activated Kinase 4 (PAK4) (AID 2283189)
Outline: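 Cell-free recombinant human PAK4 activity assay; fluorescent substrate and product separated by electrophoretic mobility shift, read 1 h after dosing. Initially tested in duplicate at 25 uM, relative to DMSO baseline.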

[7] = target: human Matrix Metalloproteinase-9 (MMP9), MMP9 (gene 4318) (UniProt P14780); test: NVS_ENZ_hMMP9: NovaScreen (NVS) Enzymatic Assay for human Matrix Metalloproteinase-9 (MMP9) (AID 2283190);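 note: cell-free recombinant MMP9 protease activity read by fluorescent substrate signal; active means inhibition seen as loss of fluorescence signal versus DMSO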
human Matrix Metalloproteinase-9 (MMP9), MMP9 (gene 4318), sequence (P14780 whole entry, looked up): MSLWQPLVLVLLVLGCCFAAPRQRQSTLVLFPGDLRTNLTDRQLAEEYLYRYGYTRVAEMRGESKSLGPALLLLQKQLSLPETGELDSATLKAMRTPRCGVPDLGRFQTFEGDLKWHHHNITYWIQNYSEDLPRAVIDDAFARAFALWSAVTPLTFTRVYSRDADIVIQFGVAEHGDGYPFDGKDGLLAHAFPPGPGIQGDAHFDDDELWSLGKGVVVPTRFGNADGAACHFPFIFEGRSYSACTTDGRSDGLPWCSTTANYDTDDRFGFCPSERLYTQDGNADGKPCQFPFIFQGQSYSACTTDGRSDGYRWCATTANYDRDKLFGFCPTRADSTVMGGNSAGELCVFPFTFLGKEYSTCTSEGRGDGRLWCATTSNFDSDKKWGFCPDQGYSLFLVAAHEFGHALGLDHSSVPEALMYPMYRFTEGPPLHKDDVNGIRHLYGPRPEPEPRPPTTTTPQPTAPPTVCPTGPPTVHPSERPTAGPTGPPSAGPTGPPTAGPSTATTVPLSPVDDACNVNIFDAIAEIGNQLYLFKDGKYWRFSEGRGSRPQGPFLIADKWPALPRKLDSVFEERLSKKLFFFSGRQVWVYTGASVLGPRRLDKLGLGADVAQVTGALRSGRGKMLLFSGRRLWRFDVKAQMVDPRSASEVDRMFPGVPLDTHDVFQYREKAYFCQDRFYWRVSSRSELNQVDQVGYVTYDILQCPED
Outline: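 Screening concentration 25 uM, duplicate wells, then dose series for confirmation. Cell-free enzymatic reaction measured by fluorescence intensity 1 h post-dosing; decreased signal versus DMSO taken as activity.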

[8] = target: human Phosphodiesterase 5 (PDE5), PDE5A (gene 8654) (UniProt O76074); test: NVS_ENZ_hPDE5: NovaScreen (NVS) Enzymatic Assay for human Phosphodiesterase 5 (PDE5) (AID 2283194)
Outline: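 Recombinant human PDE5 with specific substrate, read 1 h after dosing by fluorescence with electrophoretic mobility-shift separation of substrate and product. Initial single-concentration duplicate screen at 25 uM, actives followed in concentration series; loss of activity versus DMSO.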

[9] = target: human MAP Kinase-Activated Protein Kinase 2 (MAPKAPK2), MAPKAPK2 (gene 9261) (UniProt P49137); test: NVS_ENZ_hMAPKAPK2: NovaScreen (NVS) Enzymatic Assay for human MAP Kinase-Activated Protein Kinase 2 (MAPKAPK2) (AID 2283178)
human MAP Kinase-Activated Protein Kinase 2 (MAPKAPK2), MAPKAPK2 (gene 9261), sequence (P49137 whole entry, looked up): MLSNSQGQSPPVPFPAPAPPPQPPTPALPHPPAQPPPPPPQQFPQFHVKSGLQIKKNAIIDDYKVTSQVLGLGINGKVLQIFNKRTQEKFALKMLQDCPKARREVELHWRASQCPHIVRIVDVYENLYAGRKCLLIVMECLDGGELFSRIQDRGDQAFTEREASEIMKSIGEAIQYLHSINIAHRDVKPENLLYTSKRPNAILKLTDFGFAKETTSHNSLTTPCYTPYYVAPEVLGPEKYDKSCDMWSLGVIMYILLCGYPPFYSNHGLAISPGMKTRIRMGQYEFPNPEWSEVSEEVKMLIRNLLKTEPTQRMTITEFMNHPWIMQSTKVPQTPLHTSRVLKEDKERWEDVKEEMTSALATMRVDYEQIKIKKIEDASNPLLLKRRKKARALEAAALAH
Outline: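 Cell-free recombinant human MAPKAPK2 activity measured by fluorescence with electrophoretic mobility shift separation of substrate and product, 1 hr after dosing. Loss of signal versus DMSO; primary screen at 25 uM, concentration-response up to 50 uM.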

[10] = target: human Matrix Metalloproteinase-1 (MMP1), MMP1 (gene 4312) (UniProt P03956); test: NVS_ENZ_hMMP1: NovaScreen (NVS) Enzymatic Assay for human Matrix Metalloproteinase-1 (MMP1) (AID 2283181)
human Matrix Metalloproteinase-1 (MMP1), MMP1 (gene 4312), sequence (P03956 whole entry, looked up): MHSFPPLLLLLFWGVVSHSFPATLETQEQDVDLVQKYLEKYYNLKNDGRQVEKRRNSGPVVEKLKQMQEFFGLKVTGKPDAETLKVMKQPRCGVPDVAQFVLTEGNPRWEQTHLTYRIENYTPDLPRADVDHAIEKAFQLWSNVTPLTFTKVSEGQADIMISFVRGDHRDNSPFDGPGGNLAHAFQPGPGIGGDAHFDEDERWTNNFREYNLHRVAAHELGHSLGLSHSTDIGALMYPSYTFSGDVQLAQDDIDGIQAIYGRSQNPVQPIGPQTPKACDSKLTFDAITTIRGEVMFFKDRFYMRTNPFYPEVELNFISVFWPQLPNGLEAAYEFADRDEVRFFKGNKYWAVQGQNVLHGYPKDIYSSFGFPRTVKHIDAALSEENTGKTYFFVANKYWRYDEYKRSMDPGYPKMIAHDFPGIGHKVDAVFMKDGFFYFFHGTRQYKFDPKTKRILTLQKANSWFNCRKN
Outline: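 Human MMP1 enzyme activity measured by fluorescence 1 h after dosing, cell-free, with a specific substrate. Screened in duplicate at 25 uM; hits (e.g. 30% inhibition) run in concentration-response up to 50 uM; loss of signal versus DMSO.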

[11] = target: human Phosphodiesterase 4A1 (PDE4A1), PDE4A (gene 5141) (UniProt P27815); test: NVS_ENZ_hPDE4A1: NovaScreen (NVS) Enzymatic Assay for human Phosphodiesterase 4A1 (PDE4A1) (AID 2283191)
Outline: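 Cell-free recombinant human PDE4A1 with fluorescent substrate; product separated by electrophoretic mobility shift, 1 h. Screened at 25 uM, then up to 50 uM in concentration-response; loss of signal fitted against DMSO.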

[12] = target: human NIMA (Never In Mitosis Gene A)-Related Kinase 2 (NEK2), NEK2 (gene 4751) (UniProt P51955); test: NVS_ENZ_hNEK2: NovaScreen (NVS) Enzymatic Assay for human NIMA (Never In Mitosis Gene A)-Related Kinase 2 (NEK2) (AID 2283188)
Outline: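 Cell-free NEK2 enzyme activity after 1 h exposure, read by fluorescence with electrophoretic mobility shift separating substrate and product. Primary screen in duplicate at 25 uM; actives then run as concentration series. Loss of signal versus DMSO scored.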

[13] = target: human Phosphodiesterase 10 (PDE10), PDE10A (gene 10846) (UniProt Q9Y233); test: NVS_ENZ_hPDE10: NovaScreen (NVS) Enzymatic Assay for human Phosphodiesterase 10 (PDE10) (AID 2283195)
Outline: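 Fluorescence/mobility-shift readout of PDE10A enzyme activity, taken 1 h post-dosing. Primary screen in duplicate at 25 uM; actives (e.g. ≥30% inhibition) retested as singleton concentration-response, top concentration 50 uM.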

[14] = target: Collagenase 3 (Homo sapiens) (UniProt P45452); test: NVS_ENZ_hMMP13: NovaScreen (NVS) Enzymatic Assay for human Matrix Metalloproteinase-13 (MMP13) (AID 2283182)
Outline: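 Recombinant MMP13 cleaving fluorescent substrate, cell-free, measured 1 h after dosing. Primary duplicate screen at 25 uM; actives tested in concentration-response up to 50 uM; loss of signal relative to DMSO.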

[15] = target: human IkappaB Kinase alpha (IKKa), CHUK (gene 1147) (UniProt O15111); test: NVS_ENZ_hIKKa: NovaScreen (NVS) Enzymatic Assay for human IkappaB Kinase alpha (IKKa) (AID 2283167)
human IkappaB Kinase alpha (IKKa), CHUK (gene 1147), sequence (O15111 whole entry, looked up): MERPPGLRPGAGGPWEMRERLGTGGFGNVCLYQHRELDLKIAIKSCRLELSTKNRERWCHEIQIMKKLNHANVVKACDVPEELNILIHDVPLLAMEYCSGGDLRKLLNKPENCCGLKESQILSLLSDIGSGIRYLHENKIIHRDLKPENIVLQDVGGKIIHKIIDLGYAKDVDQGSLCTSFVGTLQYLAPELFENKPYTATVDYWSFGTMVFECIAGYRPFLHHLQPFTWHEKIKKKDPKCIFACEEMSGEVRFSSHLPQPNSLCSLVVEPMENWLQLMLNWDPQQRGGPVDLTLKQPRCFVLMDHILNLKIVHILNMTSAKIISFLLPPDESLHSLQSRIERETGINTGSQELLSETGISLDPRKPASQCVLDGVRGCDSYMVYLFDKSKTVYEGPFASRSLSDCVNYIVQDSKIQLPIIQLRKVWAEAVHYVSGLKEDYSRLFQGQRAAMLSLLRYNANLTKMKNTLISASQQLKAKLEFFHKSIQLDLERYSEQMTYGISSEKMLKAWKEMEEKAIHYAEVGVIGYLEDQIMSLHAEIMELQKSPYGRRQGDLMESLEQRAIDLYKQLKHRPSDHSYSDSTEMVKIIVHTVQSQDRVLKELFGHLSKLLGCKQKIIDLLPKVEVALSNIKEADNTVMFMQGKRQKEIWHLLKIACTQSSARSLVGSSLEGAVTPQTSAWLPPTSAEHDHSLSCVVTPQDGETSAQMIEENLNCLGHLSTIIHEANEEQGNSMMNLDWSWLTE
Outline: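 Cell-free recombinant human IKKa with fluorescent substrate, product separated by electrophoretic mobility shift; read 1 hour after dosing. Primary screen duplicate at 25 uM, actives then concentration-response up to 50 uM; loss of signal relative to DMSO.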

[16] = target: human Insulin Receptor (InsR), INSR (gene 3643) (UniProt P06213); test: NVS_ENZ_hInsR: NovaScreen (NVS) Enzymatic Assay for human Insulin Receptor (InsR) (AID 2283168)
Outline: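 Fluorescent substrate phosphorylation by recombinant kinase, product resolved by electrophoretic mobility shift, read 1 h after dosing. Screened in duplicate at 25 uM; hits (e.g., 30% inhibition) run in concentration-response to 50 uM; DMSO as baseline.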

[17] = target: human MET Proto-Oncogene, Receptor Tyrosine Kinase (MET), MET (gene 4233) (UniProt P08581); test: NVS_ENZ_hMet: NovaScreen (NVS) Enzymatic Assay for human MET Proto-Oncogene, Receptor Tyrosine Kinase (MET) (AID 2283180)
Outline: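 Cell-free MET kinase assay using recombinant protein and fluorescent substrate, with mobility-shift separation; read 1 h after dosing. Primary duplicate at 25 uM; actives in singleton concentration-response to 50 uM maximum. Signal loss versus DMSO.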

[18] = target: human Mitogen- and Stress-activated Protein Kinase-1 (Msk1), RPS6KA5 (gene 9252) (UniProt O75582); test: NVS_ENZ_hMsk1: NovaScreen (NVS) Enzymatic Assay for human Mitogen- and Stress-activated Protein Kinase-1 (Msk1) (AID 2283187)
Outline: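 Recombinant kinase with fluorescent substrate; product separated by electrophoretic mobility shift, read 1 h after dosing. Screened in duplicate at 25 uM; hits (e.g. ≥30% inhibition) tested in concentration–response up to 50 uM. DMSO baseline.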

[19] = target: cAMP-dependent protein kinase catalytic subunit alpha (Homo sapiens) (UniProt P17612); test: NVS_ENZ_hPKA: NovaScreen (NVS) Enzymatic Assay for human Protein Kinase A (PKA) (AID 2283192)
Outline: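 Recombinant human PKA with specific fluorescent substrate, product separated by electrophoretic mobility shift, read 1 h after dosing. Primary screen at 25 uM in duplicate; actives then run in concentration-response up to 50 uM, activity relative to DMSO.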

For Oc1cc(Cl)ccc1Oc1ccc(Cl)cc1Cl, the outcome [1] was “inactive”, the outcome [2] was “inactive” and the outcome [3] was “inactive”. For the same compound, the AC50 [4] was 13 µM (active), the outcome [4] was “inactive” and the outcome [5] was “inactive”. For the same compound, the outcome [6] was “inactive”, the outcome [7] was “inactive” and the outcome [8] was “inactive”.
Oc1ccc(Cl)cc1Cc1ccccc1 was tested, and the outcome [9] was “inactive”, the AC50 [10] was 6.03 µM (active) and the outcome [10] was “inactive”. The AC50 [4] was 6.41 µM (active), the outcome [7] was “inactive” and the outcome [11] was “inactive”. The outcome [8] was “inactive”.
In the case of CCCN(CCOc1c(Cl)cc(Cl)cc1Cl)C(=O)n1ccnc1, the AC50 [10] is reported as 13 µM (active), the AC50 [11] is reported as 7.79 µM (active) and the AC50 [8] is reported as 9.58 µM (active).
For N#Cc1c(Cl)c(Cl)c(Cl)c(C#N)c1Cl, the outcome [3] was “inactive”, the outcome [4] was “inactive” and the outcome [12] was “inactive”. For the same compound, the AC50 [8] was 31.8 µM (active) and the outcome [13] was “inactive”.
COC(=O)c1ccccc1S(=O)(=O)NC(=O)Nc1nc(C)nc(OC)n1 was tested, and the outcome [14] was “inactive”.
In the case of O=[N+]([O-])/N=C1\NCCN1Cc1ccc(Cl)nc1, the outcome [3] is reported as “inactive”.
In the case of Cc1cc(C)nc(NC(=O)NS(=O)(=O)c2ccccc2C(=O)OC2COC2)n1, the AC50 [9] is reported as 18.6 µM (active).
In the case of O=C(O)COc1ccc(Cl)cc1Cl, the outcome [15] is reported as “inactive”.
In the case of CC1(C)C(C=C(Cl)Cl)C1C(=O)OC(C#N)c1ccc(F)c(Oc2ccccc2)c1 (stereo unspecified), the outcome [12] is reported as “inactive”.
For CN1CSC(=S)N(C)C1, the outcome [7] was “inactive”.
With O=C(O)C(F)(F)C(F)(F)C(F)(F)C(F)(F)C(F)(F)C(F)(F)C(F)(F)F the outcome [15] was “inactive”, the outcome [16] was “inactive” and the outcome [9] was “inactive”. For the same compound, the outcome [17] was “inactive”, the outcome [14] was “inactive” and the outcome [18] was “inactive”. For the same compound, the outcome [7] was “inactive” and the outcome [19] was “inactive”.
For CC[C@H](C)[C@H]1O[C@]2(C=C[C@@H]1C)C[C@@H]1C[C@@H](C/C=C(\C)[C@@H](O[C@H]3C[C@H](OC)[C@@H](O[C@H]4C[C@H](OC)[C@@H](O)[C@H](C)O4)[C@H](C)O3)[C@@H](C)/C=C/C=C3\CO[C@@H]4[C@H](O)C(C)=C[C@@H](C(=O)O1)[C@]34O)O2 (tested in a mixture with another compound), the AC50 [1] was 13.8 µM (active), the AC50 [14] was 25 µM (active) and the AC50 [7] was 5.22 µM (active).
